Screening results deposited in PubChem by National Center for Advancing Translational Sciences (NCATS).
This is a sample that favours compounds with a hit; in the whole collection about 2.4% have one here.
D2 ag-1: agonists of human D2 dopamine receptor; P14416; hit rate 0.53% among 340,000; AID 485358; HEK293 T-REx D2 cells, calcium flux agonist mode; activation, % at 2 µM;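 active means activation over 3 SD above normal in the single-dose calcium agonist read, cut at about 30% in these data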; further: 0% is about no effect
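Calcium-flux readout, 1 cycle/sec over 180 s following compound pin transfer, in inducible HEK293 Trex D2 cells (force-coupled); dopamine controls included. Positive calcium responses during this window marked compounds as potential agonists.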
D2 ag-2: agonists of human D2 dopamine receptor (beta-arrestin). hit rate 0.084% among 360,000. DiscoveRx PathHunter D2 beta-arrestin, luminescence, 90 min; 100% = 57 uM dopamine signal. P14416. AID 624465. activation, % (concentration not given with the values); in the data active means activation above about 40%; inconclusive means between about 15% and that limit
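DiscoveRx PathHunter D2 beta-arrestin cells (2,100/well) attached overnight, then compound-stimulated 90 min at 37 C in HBSS/10 mM HEPES/0.1% Tween-20 buffer; beta-galactosidase complementation read by luminescence after 1 h at ambient temperature. Dopamine 57 uM final (EC100) as control.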
D2 PAM-1: potentiates the human D2 dopamine receptor allosterically; potentiation, % (concentration not given with the values); hit rate 0.23% among 360,000; P14416; DiscoveRx D2 beta-arrestin cells, luminescence, 90 min; 100% = 57 uM dopamine signal; AID 624464; in the data active means potentiation above about 50%; inconclusive means mostly about 30% to 49%
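D2 cells co-treated with compound plus 50 nM dopamine (EC20) for 90 min at 37 deg C to detect potentiation. Beta-arrestin recruitment was read as enzyme-fragment luminescence after 1 h at ambient temperature. Full response was set by 57 uM dopamine.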
D2 PAM-2: D2 dopamine receptor (human) potentiation; P14416; HEK293 T-REx D2, calcium flux, EC20 dopamine potentiation; potentiation, % at 10 µM; hit rate 0.34% among 340,000; AID 485347;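 active means potentiation over 3 SD above the plate norm, cut at about 30% in these data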; further: 0% is about no effect
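Primary screen. Calcium kinetics in induced HEK293 T-REx D2 cells: compound pre-addition 180 s, EC20 dopamine, 180 s more.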
D2 antagonist: antagonizes the human D2 dopamine receptor; HEK293 TREx D2 cells, calcium flux, dopamine EC80; hit rate 2% among 340,000; P14416; inhibition, % at 10 µM; in the data active means inhibition above about 30%; inactive means below that, where a call was filed; further: 0% is about no effect
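In this primary screen, negative modulation is detected by tracking calcium flux after an EC80 dopamine challenge in inducible HEK293 T-REx D2 cells preexposed to test compound for 180 s.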
D3 ag: D3 receptor agonism confirmed, beta-arrestin readout; shares compounds with D2 ag-1; Potency, µM (highest dose often 76.9 µM), without a hit: at the top dose activation, actives largely listed as activators; hit rate 4% among 2,300; DiscoveRx D3 beta-arrestin cells, luminescence, 90 min;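 further: potency means the concentration at half of the fitted maximal effect; 100% = dopamine control response; nearly all actives have a fitted effect of over 70% in size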
Target sequence (P35462 whole entry, looked up): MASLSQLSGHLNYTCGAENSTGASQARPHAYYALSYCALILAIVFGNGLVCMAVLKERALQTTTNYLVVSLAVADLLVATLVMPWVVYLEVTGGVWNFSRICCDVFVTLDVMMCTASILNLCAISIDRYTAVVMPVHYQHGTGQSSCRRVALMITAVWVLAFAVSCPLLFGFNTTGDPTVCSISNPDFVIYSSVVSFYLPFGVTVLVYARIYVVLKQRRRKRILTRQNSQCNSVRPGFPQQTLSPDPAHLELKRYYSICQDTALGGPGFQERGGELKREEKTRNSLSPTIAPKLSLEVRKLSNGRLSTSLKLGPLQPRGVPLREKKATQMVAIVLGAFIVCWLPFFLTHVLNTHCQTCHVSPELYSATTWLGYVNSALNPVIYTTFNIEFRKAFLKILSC
D2 ag-3: activates human D2 dopamine receptor in D3 counterscreen. Potency, µM (highest dose often 76.9 µM), without a hit: top-dose activation, hits mostly activators. shares compounds with D2 ag-1. DiscoveRx PathHunter D2 beta-arrestin, luminescence, 90 min; response scale: percent relative to full dopamine signal. hit rate 5.9% among 2,300; further: potency means the concentration at half of the fitted maximal effect; % of control where 0% means no effect; nearly all actives have a fitted effect of over 70% in size
The depositor's hits bear a star; ? = inconclusive; . = not tested or not shown. Unless noted, the call rests on the fitted dose curve; in most records, active means well fitted activation curve with a large enough effect; inconclusive means small, poorly fitted or top-dose-only effect; inactive means flat fitted curve, though single readings scatter.

SMILES	D2 ag-1	D2 ag-2	D2 PAM-1	D2 PAM-2	D2 antagonist	D3 ag	D2 ag-3
Cc1ccc(N2CCN(C(=O)NCc3noc4ccccc34)CC2C)cc1 (stereo not given)	0.3	.	.	-13.8	.	.	.
Nc1c(Cl)ncnc1NCC(O)CO (stereo not given)	-0.3	-2.1	-0.8	2.2	0.5	-11.7%	-2.2%
CC1(C)Oc2ccc3ccc(=O)oc3c2C(N2CCCCC2)C1O (stereo not given)	-0.6	-3.0	-1.6	-6.6	-10.3	.	.
O=C(c1ccc(Cl)c(S(=O)(=O)N2CCCCC2)c1)N1CCCC(C(F)(F)F)C1 (stereo not given)	0.3	2.9	-1.5	-6.3	22.3	-0.4%	0.4%
CCN(CC)S(=O)(=O)c1ccc(/C=C/C(=O)N(c2ccccn2)C2CCCCC2)cc1	2.5	-0.1	-8.4	0.8	-2.3	.	.
Cc1cc(C)c(NC(=O)C(C)Sc2nnc(-c3ccco3)n2-c2ccccc2)c(C)c1 (stereo not given)	-0.1	.	.	7.3	10.3	.	.
Cc1ccc(Cl)cc1NC(=O)C1CCCN(S(=O)(=O)c2c(C)noc2/C=C/N(C)C)C1 (stereo not given)	-0.2	.	.	.	.	.	.
CCOC(=O)Cn1c(=O)oc2cc(S(=O)(=O)N3CCN(c4cccc(C)c4)C(C)C3)ccc21 (stereo not given)	-0.9	.	.	-0.3	.	.	.
COc1ccc(NC(=O)CN(C)C(=O)c2ccccc2OC)cc1	0.2	-0.9	-1.3	2.3	-2.5	.	.
COC(=O)C1CCN(CCCOc2ccc(CN3CCN(c4ccc([N+](=O)[O-])cc4)CC3)cc2)CC1	69.3*	45.4*	29.9	-15.1	84.1*	?	?
O=C(NCc1ccco1)c1sc(=S)n2c1[nH]c(=O)c1ccccc12	9.7	-4.2	-8.3	4.3	5.7	-14.5%	-8.3%
COc1ccccc1N1CCN(S(=O)(=O)c2c(C)sc3ncn(CC(=O)Nc4ccc(C)cc4Br)c(=O)c23)CC1	1.1	.	.	8.1	.	.	.
Cc1ccc2onc(CC(=O)N3CCN(c4cc(Cl)ccc4C)CC3)c2c1	0.0	.	.	-0.7	.	.	.
CCOC(=O)N1CCN(C/C(Cl)=C/c2ccccc2)CC1	48.7*	?	2.3	-21.3	7.6	-0.7%	15.7%
O=C(c1ccccc1)[C@@H]1[C@@H](C(=O)c2ccc(F)cc2)[C@@]2(C(=O)Nc3ccccc32)[C@H]2c3ccccc3C=CN12	56.7*	-4.1	1.2	-20.4	-5.0	-4.3%	-0.4%
CCOC(=O)N1CCN(Cc2ccc3c(c2)OCO3)CC1	85.6*	52.8*	?	-30.7	80.9*	12.7%	5.01µM*
COc1ccc(C)cc1NC(=O)CNC(c1ccccc1)c1ccc(C)cc1 (stereo not given)	0.9	-0.5	-11.1	0.3	-4.9	.	.
O=C(c1cccs1)N1CCN(Cc2ccccn2)CC1	77.7*	-0.6	-1.0	-10.6	52.5*	?	?
CCOc1ccc(CNc2ccc(N3CCCC3)cc2)cc1	-0.4	2.4	2.7	1.7	-27.7	.	.
CN(C(=O)c1ccc(NC(=O)Cc2cccc(NC(=O)C3CCN(C(=O)C4CC4)CC3)c2)cc1)C1CCCC1	0.6	0.1	-2.1	21.7	-11.7	-5.5%	-4.2%
CS(=O)(=O)N1CCN(c2ccccc2NC(=O)c2ccc(Cl)cc2)CC1	-0.2	2.7	17.8	-4.5	-10.4	.	.
c1ccc(CCCN2CCN(c3ccccc3)CC2)cc1	13.1	12.1	-5.5	-24.7	78.9*	4.7%	13.5%
COC(=O)CN(c1ccccc1F)S(=O)(=O)c1ccccc1	-3.6	-3.0	7.8	-5.2	-10.3	.	.
COc1ccc(CCNC2CCC(c3ccccc3)CC2)cc1 (stereo not given)	35.7*	12.0	-6.2	-14.6	77.7*	-4.6%	19.9%
C=CCc1cc(C)ccc1OCC(O)CN1CCN(c2ccccc2)CC1 (stereo not given)	61.9*	6.0	-13.1	-27.9	79.9*	0.631µM*	14.2%
SMILES	D2 ag-1	D2 ag-2	D2 PAM-1	D2 PAM-2	D2 antagonist	D3 ag	D2 ag-3
Cc1c(C(=O)OCC(=O)N2C(C)CCCC2C)oc2ccccc12 (stereo not given)	30.0	-1.1	-9.1	-1.5	-11.6	-9.1%	13.0%
O=C(c1ccccc1)N1CCN(Cc2cccc(Oc3ccccc3)c2)CC1	49.4*	1.4	-5.7	-31.3	-1.1	8.2%	5.7%
COCCNC(=O)Cn1nc(N2CCN(c3ccccc3OC)CC2)ccc1=O	-0.4	.	.	-0.4	.	.	.
CC(C)c1ccc(NC(=O)C2CCN(S(=O)(=O)c3ccc4c(c3)NC(=O)CO4)CC2)cc1	0.2	1.3	-13.9	-14.4	-4.4	.	.
CCc1ccc2c(CC(=O)NNC(=O)c3ccncc3)coc2c1	0.1	4.6	2.2	-5.0	-3.7	-2.2%	-4.6%
O=C(COC(=O)c1ccccc1)c1ccc(S(=O)(=O)N2CCCCC2)cc1	0.0	-6.3	1.4	9.9	-3.0	.	.
CCOC(=O)N1CCC(N2CCN(c3ccccc3)CC2)CC1	45.4*	?	9.3	-10.7	73.7*	?	?
COc1ccc(/C=C/C(=O)N2CCN(c3ccccn3)CC2)cc1OC	15.9	3.3	-1.8	2.6	-10.7	13.2%	7.1%
COc1ccccc1CNS(=O)(=O)c1cc2c3c(c1)CCN3C(=O)CC2	0.2	0.3	?	11.1	74.8*	10.1%	8.5%
OC(COc1ccc2c(c1)CCC2)CN1CCN(c2ccccc2F)CC1 (stereo not given)	0.7	14.8	-30.2	8.1	-20.5	.	.
CC(=O)OCCn1c(C)[n+](CCOC(C)=O)c2cc(Cl)c(Cl)cc21	2.5	3.9	-5.6	-1.9	-8.4	.	.
O=S(=O)(c1cc(Cl)ccc1Cl)N1CCc2ccccc21	61.1*	-1.1	1.7	-16.9	37.4*	-4.7%	4.0%
CC(C)(C)OC(=O)N1CCC(NC(=O)c2nc[nH]c2C(=O)N2CCc3ccccc3C2)CC1	.	-1.3	-6.6	.	.	-3.0%	-2.5%
COc1cc(C(=O)OCc2cccc(OC)c2OC)ccc1OCC(=O)N1CCOCC1	-1.4	-5.3	-3.9	-4.2	-9.2	-0.3%	-2.9%
CCOC(=O)C(NC(=O)c1ccccc1Cl)(Nc1ccc(C(F)(F)F)cc1)C(F)(F)F (stereo not given)	29.0	-3.3	-5.0	2.9	-9.4	-6.8%	-2.4%
COc1ccc(CN=Cc2[nH]c3ccc(Br)c(Cl)c3c2O)cc1	50.7*	4.8	-1.7	-14.3	42.5*	29.2%	28.4%
Cc1cccc(OCCCC(=O)NNC(=O)CCN2CCN(c3ccccc3)CC2)c1	59.2*	-1.5	-33.2	-24.3	9.3	?	29.0%
O=C(O)CNC(=O)c1ccccc1Br	3.6	0.8	-0.9	6.2	39.8*	-7.3%	-0.6%
CN(C)S(=O)(=O)n1cnc([C@@H]2[C@@H]3C(=O)OC[C@@H]3C[C@]23N=CN(Cc2ccccc2)C3=O)c1	-0.2	0.6	-4.8	8.1	30.9*	-1.7%	-3.9%
COc1cccc(OC)c1C(=O)N1CCN(Cc2ccc3c(c2)OCO3)CC1	0.2	-3.4	-9.9	-2.3	19.5	.	.
